# Assay outcomes from PubChem BioAssay.
# Hits are enriched below; roughly 2.4% of the tested compounds scored in any of these assays.
# CHT allo act = human CHT allosteric activation; Q9GZV3; CHT-expressing cells, membrane potential dye, choline EC20; stronger effect = higher value; LV-AA mutant CHT in HEK293 cells; B-score at 10 µM; 310,000 compounds, 0.49% hits; AID 488977;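 active = initial fluorescence not abnormally high and integrated response B-score, plate-corrected, over 3 SD above library mean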
# Target sequence (Q9GZV3 whole entry, looked up): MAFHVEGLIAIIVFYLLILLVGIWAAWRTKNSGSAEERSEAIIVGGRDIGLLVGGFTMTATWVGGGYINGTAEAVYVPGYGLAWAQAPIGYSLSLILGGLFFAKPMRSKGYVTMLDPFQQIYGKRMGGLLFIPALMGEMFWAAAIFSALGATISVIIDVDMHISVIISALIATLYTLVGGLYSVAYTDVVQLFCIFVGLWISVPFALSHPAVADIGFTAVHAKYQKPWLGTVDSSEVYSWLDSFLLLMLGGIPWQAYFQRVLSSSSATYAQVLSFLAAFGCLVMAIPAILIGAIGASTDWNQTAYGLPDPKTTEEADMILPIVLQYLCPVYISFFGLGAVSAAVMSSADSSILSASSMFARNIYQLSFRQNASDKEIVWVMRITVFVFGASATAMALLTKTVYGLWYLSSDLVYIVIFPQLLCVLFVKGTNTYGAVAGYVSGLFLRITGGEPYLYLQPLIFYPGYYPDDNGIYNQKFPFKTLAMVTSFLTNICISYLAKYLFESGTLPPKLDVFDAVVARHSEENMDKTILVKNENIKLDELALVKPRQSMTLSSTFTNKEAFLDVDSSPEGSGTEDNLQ
# CHT inh = human CHT choline transport inhibition. Q9GZV3. CHT-expressing cells, membrane potential dye, choline response; stronger effect = lower value. B-score at 10 µM. 310,000 compounds, 0.86% hits. AID 488975;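 active = B-score over 3 SD under the library average, and starting fluorescence ratio not unusually high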;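 also: choline stimulus applied at its EC90 after an EC20 pre-addition; B-score computed on integrated fluorescence ratio after choline addition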
# TMEM16A inh = mouse TMEM16A channel inhibition, primary screen; Q8BHY3; HEK293 TMEM16A/YFP iodide influx fluorescence, ionomycin; normalized B-score (activity score, 25-100; higher = stronger inhibition) at 10 µM; 310,000 compounds, 1.2% hits;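 active = ratio plate-corrected score three or more library SD toward inhibition, starting fluorescence score within five deviations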;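 also: score derived from kinetic fluorescence span divided by baseline fluorescence per well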
# ANO1 activ = activates or potentiates the mouse TMEM16A chloride channel. Q8BHY3. HEK293 TMEM16A/YFP-H148Q/I152L, iodide quench fluorescence; stronger effect = lower value. B-score at 10 µM. 340,000 compounds, 0.3% hits;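 active = fluorescence-ratio B-score plate-corrected deviation score at least 3 library SD below zero, with starting fluorescence score within 5 deviations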;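 also: channel opened by trigger with iodide after compound preincubation; score built on the fluorescence ratio of max minus min over baseline; more negative score means more quench and so TMEM16A activation or potentiation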
# Numbers without * were called inactive; i = inactive; · = not tested or not shown.
SMILES,CHT allo act,CHT inh,TMEM16A inh,ANO1 activ
COc1ccc(-c2ccc3c(c2)S(=O)(=O)c2cccc(C(=O)NCc4cccc(OC(F)(F)F)c4)c2C3=O)cc1OC,·,·,·,-4.6*
CCOc1ncccc1C(=O)Nc1cc2c(cc1Br)OCCO2,·,·,·,i
COc1ccc(-c2csc(NC(=O)c3ccccc3NS(=O)(=O)c3ccc(C)cc3)n2)cc1,i,i,100*,i
CC1CCN(S(=O)(=O)c2cccc(-c3cn4cc(Cl)ccc4n3)c2)CC1,i,i,i,i
CC(C)C[C@H]1CN=C(Nc2ccccc2)N1CCc1cccc(F)c1,·,·,·,-5.2*
Cc1c(N=Cc2nc3ccccc3[nH]2)c(=O)n(-c2ccccc2)n1C,i,i,i,-13*
N=c1c2c(-c3ccccc3)c(-c3ccccc3)n(Cc3ccco3)c2ncn1Cc1ccco1,i,i,100*,i
CCCCCCCCCCCCCCCC[n+]1ccc(/C=N/O)cc1,i,i,i,i
CC(Sc1nnc2c(n1)[nH]c1ccccc12)C(=O)N(C)C1CCCCC1 (stereo not given),i,i,100*,i
COc1ccc(-c2csc(Cc3nnc(N4CCOCC4)n3-c3ccccc3)n2)cc1,i,i,i,i
Cc1ccc(N2C(=O)c3cccc4cccc(c34)C2=O)cc1,i,i,i,i
CC(=O)C1=C(O)CC(C)(C)CC1=NCc1nc2ccccc2[nH]1,i,i,i,i
CCOc1ccc(C2=Nn3c(nnc3-c3ccccc3OC)SC2)cc1,i,-5.3*,i,i
FC(F)(F)c1ccc(N/N=C/c2cccnc2)nc1,i,i,i,i
COc1ccc(CN2C(=O)c3ccccc3C(/C=N\OCc3ccc(F)cc3)C2=O)cc1 (stereo not given),i,i,25*,i
CC1(c2ccc(OC(F)F)cc2)NC(=O)N(CC(=O)Nc2ccc3c(c2)OCO3)C1=O (stereo not given),i,i,i,-5.9*
C#CCOCCOCCOCCNc1nc(N2CCN(C(=O)CCCCCCCCCCNC(=O)Cn3cc(C[C@@H](C)O)nn3)CC2)nc(N2CCN(C(=O)CCCCCCCCCCNC(=O)[C@@H]([C@H](C)CC)n3cc(CCCCCN)nn3)CC2)n1,i,i,25*,i
O=c1c2cc(Cl)ccc2nc(-c2ccc(Cl)c(Cl)c2)n1O,i,-7*,100*,i
CCn1cc(C(=O)O)c(=O)c2cnc(N3CCNCC3)nc21,11*,i,i,·
Cc1c(C(=O)c2no[n+]([O-])c2C(=O)c2cnn(C)c2C)cnn1C,i,-5.9*,i,i
CC(c1ccco1)N(C(=O)c1cc(Cl)cc(Cl)c1)c1ccccn1 (stereo not given),i,i,i,i
COc1ccc2nc3ccccc3[n+]([O-])c2c1,·,·,·,-10*
COc1ccccc1Sc1nc(-c2ccccn2)ncc1OC,i,i,i,i
Clc1ncnc2c1oc1ccccc12,i,i,i,i
CSc1nc(SCC(=O)NC(c2ccccc2)c2ccccc2)c2c3c(sc2n1)CN(C)CC3,i,i,i,i
SMILES,CHT allo act,CHT inh,TMEM16A inh,ANO1 activ
CCN(CC)S(=O)(=O)c1cccc(NC(=O)Nc2cccc(C(F)(F)F)c2)c1,i,i,100*,i
COc1ccc(C(CNC(=O)CCNC(=O)c2ccc(Br)cc2)N2CCOCC2)cc1 (stereo not given),i,i,i,i
O=C(NCc1ccc2c(c1)OCO2)C1CCN(S(=O)(=O)c2cccs2)CC1,i,i,i,i
Cc1ccc(CNC(=O)C2CC2c2ccccc2)cc1 (stereo not given),i,i,i,i
CC1=N/C(=C\c2ccc(OC(C)C)cc2)C(=O)N1c1ccc(C(=O)O)cc1,i,i,i,i
CCOCc1cc(CN2CCC(CCC(=O)NC3CC3)CC2)ccc1OC,i,i,i,i
C/C(=N\NC(=O)CNc1cccc(Cl)c1C)C1CC1,i,i,i,i
O=c1cc(-c2ccc(O)c(O)c2)oc2cc(O[C@@H]3O[C@H](CO)[C@@H](O)[C@H](O)[C@H]3O)cc(O)c12,·,·,·,-16*
COCc1nnc(NS(=O)(=O)c2ccc(Cl)cc2)s1,·,·,·,i
Cc1cc(=O)[nH]c(SCC(=O)c2ccc(F)c(C)c2)n1,i,i,i,i
